Reference: PubChem BioAssay (NCATS)
Inconclusive results are not listed. Unmarked numbers belong to inactive results. Calls follow the shape of the dose curve; as a rule, active = well fitted activation curve with a large enough effect; inconclusive = small, poorly fitted or top-dose-only effect; inactive = flat fitted curve, though single readings scatter.

assay: Cellular Toxicity (caspase-3) Jurkat (AID 655); settings: Jurkat caspase-3 activation, luminescence; caspase-3 activation: at 92.2 µM (top of the series), DMSO = 0%, tamoxifen = 100%;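 also: cells exposed to compound for 16 h at 37 °C before reading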
Excerpt: NIH Chemical Genomics Center [NCGC]
NIH Molecular Libraries Screening Centers Network [MLSCN]
National Institutes of Environmental Health Sciences [NIEHS]
National Toxicology Program [NTP]
We have developed a 1536-well cell-based assay for quantitative high throughput screening (qHTS) against a number of cell lines to determine in vitro caspase 3/7 of small molecules. This particular assay uses the Jurkat cell line which is derived from human T cell leukemia.
NCGC Assay Protocol Summary:
The Caspase-Glo 3/7 assay (Promega) is a homogeneous method to measure caspase-3 and caspase-7 activities in cultured cells. The quantitation of caspase 3/7 activity is based on the cleavage of a peptide-aminoluciferin substrate. After caspase cleaves the substrate the free aminoluciferin is liberated and serves as the substrate of luciferase, which generates the light. The luminescent signal is proportional to amount of caspase 3/7 activity present.
Using the Caspase-Glo 3/7 assay, the amount of caspase 3/7 activity was measured in the Jurkat cell line with complete culture medium following compound treatment for 16 hours. The assay was performed in opaque white 1536-well plates. In the screen, tamoxifen and doxorubicin were used as positive controls. Library compounds were measured for their ability to cause the activation of caspase 3/7 in the cell line, as reflected by an increase in luminescence signal, in a concentration-dependent manner. Data were normalized to the controls for basal activity (DMSO only) and 100% stimulation (100 uM tamoxifen). AC50 values were determined from concentration-response data modeled with the standard Hill equation.
qHTS protocol for caspase 3/7 assay in Jurkat cells
[Step] [Parameter] [Value] [Description]
1. Reagent; 5 uL; 5000 Jurkat cells/well
3. Controls; 23 nL; Tamoxifen 0.23 uM to 100 uM & Doxorubicin 7.0 pM to 100 uM
4. Time; 16 hr; 37 °C incubation
5. Reagent; 5 uL; Caspase-Glo 3/7 reagent
6. Time; 20 min; Room Temperature
7. Detection; Luminescence; Viewlux plate reader
Keywords: caspase 3/7, apoptosis, Jurkat cell line, luminescence, NTPHTS, NTPHTS_NCGC, NIEHS, EPA, DSSTox, MLSMR, MLSCN, NIH Roadmap, qHTS, NCGC

For `O=C1OC(=O)c2c(Cl)c(Cl)c(Cl)c(Cl)c21`, which caspase-3 activation is on record?
Its caspase-3 activation is 0.457%.

For `CC(=O)c1cc(C)oc1C`, which caspase-3 activation is on record?
The caspase-3 activation was 0.691%.

For `CN(C)CCCCl`, which caspase-3 activation is on record?
The caspase-3 activation was 1.76%.

Which caspase-3 activation does the source give for `O=CNc1ccccc1` here?
Its caspase-3 activation is 0.613%.

With `Nc1ccc(Cl)cc1[N+](=O)[O-]` as the compound, how does the caspase-3 activation read?
Its caspase-3 activation is -0.00309%.

Which caspase-3 activation does the source give for `CCOC(=O)OCC` here?
Its caspase-3 activation is 0.854%.

With `Cc1ccc(C)o1` as the compound, how does the caspase-3 activation read?
Its caspase-3 activation is 1.7%.

Which caspase-3 activation does the source give for `OC/C(Br)=C(\Br)CO` here?
Its caspase-3 activation is 3.75%.

With `O=C1C=CCCC1` as the compound, how does the caspase-3 activation read?
Its caspase-3 activation is -0.0925%.

For `CCN(Cc1ccccc1)c1ccccc1`, which caspase-3 activation is on record?
Its caspase-3 activation is 1.93%.

For `C=CC(=O)NC(C)C`, which caspase-3 activation is on record?
Its caspase-3 activation is -1.34%.

For `CN(C)CCCNCCCN`, which caspase-3 activation is on record?
The caspase-3 activation was 2.48%.

Which caspase-3 activation does the source give for `CCOc1ccccc1N` here?
The caspase-3 activation was 0.926%.

For `O=Cc1ccc(CO)o1`, which caspase-3 activation is on record?
The caspase-3 activation was -0.436%.

With `c1ccc2[nH]cnc2c1` as the compound, how does the caspase-3 activation read?
Its caspase-3 activation is 1.18%.

Which caspase-3 activation does the source give for `CCCCCCCCC/C=C/CC1CC(=O)OC1=O` (stereo not given) here?
The caspase-3 activation was 1.29%.

Which caspase-3 activation does the source give for `Cc1nc2ccc(Cl)cc2[nH]1` here?
The caspase-3 activation was 0.744%.

Which caspase-3 activation does the source give for `O=Cc1c(Cl)cccc1Cl` here?
The caspase-3 activation was 3.49%.

Which caspase-3 activation does the source give for `Nc1ccc([N+](=O)[O-])c(N)c1` here?
The caspase-3 activation was 0.952%.

With `COC(=O)CC#N` as the compound, how does the caspase-3 activation read?
The caspase-3 activation was 1.32%.

Which caspase-3 activation does the source give for `Cc1ccccc1C=O` here?
Its caspase-3 activation is 0.742%.

Which caspase-3 activation does the source give for `NS(=O)(=O)O` here?
Its caspase-3 activation is 0.859%.

For `CC/C=C/C#N`, which caspase-3 activation is on record?
The caspase-3 activation was -0.0351%.

With `Oc1cccc(Nc2ccccc2)c1` as the compound, how does the caspase-3 activation read?
The caspase-3 activation was 2.02%.

Which caspase-3 activation does the source give for `Cc1cccc(Br)c1` here?
The caspase-3 activation was -1.22%.

With `CC(C)CO` as the compound, how does the caspase-3 activation read?
The caspase-3 activation was -0.38%.

For `O=Cc1cccc(Br)c1`, which caspase-3 activation is on record?
Its caspase-3 activation is 2.44%.

With `O=Cc1ccccc1Cl` as the compound, how does the caspase-3 activation read?
The caspase-3 activation was 7.22%.

Which caspase-3 activation does the source give for `Cc1c(N)cccc1N` here?
The caspase-3 activation was -0.535%.

For `CC(C)(C)c1ccc(OCC2CO2)cc1` (stereo not given), which caspase-3 activation is on record?
The caspase-3 activation was 15.6%.

Which caspase-3 activation does the source give for `OC1CCCC1` here?
The caspase-3 activation was 0.809%.

Which caspase-3 activation does the source give for `CCNc1cc(O)ccc1C` here?
The caspase-3 activation was 0.87%.

With `Nc1cccc(C(F)(F)F)c1` as the compound, how does the caspase-3 activation read?
Its caspase-3 activation is -0.253%.

With `C[C@@H]1O[C@@H](O[C@@H]2[C@@H](O)[C@H](OCCc3ccc(O)c(O)c3)O[C@H](CO[C@@H]3O[C@H](CO)[C@@H](O)[C@H](O)[C@H]3O)[C@H]2OC(=O)/C=C/c2ccc(O)c(O)c2)[C@H](O)[C@H](O)[C@H]1O` as the compound, how does the caspase-3 activation read?
The caspase-3 activation was -3.29%.

Which caspase-3 activation does the source give for `Cc1ccco1` here?
The caspase-3 activation was 0.939%.

Which caspase-3 activation does the source give for `Nc1cccc2c(=O)[nH][nH]c(=O)c12` here?
The caspase-3 activation was 0.167%.

For `Cc1ccc(S(=O)(=O)NC2CCCCC2)cc1`, which caspase-3 activation is on record?
Its caspase-3 activation is 0.692%.

Which caspase-3 activation does the source give for `C=CCCCCCCC=C` here?
The caspase-3 activation was 2.57%.

With `NCCCCCCN` as the compound, how does the caspase-3 activation read?
Its caspase-3 activation is -1.28%.

Which caspase-3 activation does the source give for `Nc1cc(S(=O)(=O)O)ccc1O` here?
The caspase-3 activation was -0.212%.
